MCL1 BIM primary: inhibitors of MCL1 binding to BIM-BH3, primary screen, biochemical, fluorescence polarization | Induced myeloid leukemia cell differentiation protein Mcl-1 (Homo sapiens), Q07820 | GST-MCL1 / FITC-Bim-BH3 fluorescence polarization | inhibition, % at 10.9 µM | 320,000 tested, 0.68% active | AID 2057, 2009;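 active = inhibition above the mean inhibition of all tested compounds plus 3 SD, set per campaign, cut at about 40% in these data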;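 also: 0% = DMSO wells and 100% = unlabeled Bim-BH3 peptide control; higher means more loss of mP so more displacement of Bim peptide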
Bcl-xL primary: inhibitors of human Bcl-xL, primary screen, biochemical, fluorescence polarization, HTS | GST-Bcl-xL / FITC-Bim BH3 peptide fluorescence polarization | inhibition, % at 10.9 µM | 320,000 tested, 0.7% active;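 active = inhibition above the mean of all tested compounds plus 3 SD, cutoff set per campaign, cut at about 30% in these data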;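 also: 0% = DMSO wells and 100% = unlabeled Bim-BH3 peptide competitor; inhibitors lower millipolarization by displacing the labeled peptide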
Target sequence (Q07817 whole entry, looked up): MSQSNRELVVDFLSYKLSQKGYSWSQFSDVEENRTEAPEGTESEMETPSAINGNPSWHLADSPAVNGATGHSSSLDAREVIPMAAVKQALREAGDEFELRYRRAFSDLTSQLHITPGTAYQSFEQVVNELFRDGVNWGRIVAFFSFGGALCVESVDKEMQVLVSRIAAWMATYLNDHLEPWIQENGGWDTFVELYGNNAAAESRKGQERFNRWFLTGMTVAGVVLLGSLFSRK
MEX-5 binding: MEX-5 zinc finger RNA-binding disruptors – biochemical, C. elegans, fluorescence polarization, MLPCN library, primary screen. 300,000 tested, 0.38% active. activity score (negative = inhibition of binding), % at 10 µM. MEX-5/FITC-TCR2 RNA binding; active compounds read low;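 active = inhibition past about -25% in most replicates, and total fluorescence under double the plate's negative control median, limit read from the data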;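 also: 0% = DMSO and -100% = 5 µM competing unlabeled TCR2 RNA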
EBV gp42 block: Epstein-Barr virus gp42 inhibitors, primary screen, biochemical, uHTS, fluorescence polarization | Glycoprotein 42 (Epstein-Barr virus (strain AG876)), Q1HVG2 | Fluorescence polarization binding assay, mP read-out | inhibition, % (tested at 21.74 µM) | 220,000 tested, 0.42% active | AID 1085, 2008; in the data active = inhibition above about 50%
Target sequence (Q1HVG2 whole entry, looked up): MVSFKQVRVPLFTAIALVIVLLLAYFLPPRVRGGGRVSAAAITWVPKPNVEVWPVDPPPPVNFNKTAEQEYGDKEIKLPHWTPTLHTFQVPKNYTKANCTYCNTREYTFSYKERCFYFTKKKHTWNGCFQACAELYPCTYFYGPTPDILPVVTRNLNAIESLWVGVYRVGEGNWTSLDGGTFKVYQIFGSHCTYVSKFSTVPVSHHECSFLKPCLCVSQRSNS
eLon inh: inhibitors of E. coli Lon protease, primary screen, biochemical, fluorescence polarization; P0A9M0; purified E. coli Lon protease; inhibition, % at 7.94 µM; 360,000 tested, 0.42% active; in the data active = inhibition above about 13%, passing the limit was not always enough;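 also: 0% = enzyme with probe and DMSO and 100% = no enzyme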
GLD-1 RNA inh: GLD-1/TGE RNA complex disruptors, primary screen, biochemical, fluorescence polarization; AID 2280, 2010; purified GLD-1 + fluorescein TGE RNA; Female germline-specific tumor suppressor gld-1 (Caenorhabditis elegans), Q17339; inhibition, % at 5.96 µM; 320,000 tested, 0.44% active;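 active = percent inhibition above a per-plate cutoff, the plate mean of test compounds plus 3 SD, cut at about 30% in these data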;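 also: 0% = DMSO wells with GLD-1 and probe and 100% = wells lacking GLD-1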
Starred values were filed as active, the others as inactive; / = no result shown. Only some compounds are listed: those with a hit (about 1.5% of all), similar ones and a draw of the others.

SMILES	MCL1 BIM primary	Bcl-xL primary	MEX-5 binding	EBV gp42 block	eLon inh	GLD-1 RNA inh
Cc1ccc(-n2cccc2/C=C2\C(=N)N3N=C(c4ccco4)SC3=NC2=O)cc1	18.9	-6.3	-0.1	67.3*	-14.3	-14.2
COc1ccc(O)c(/C=C2/SC(=S)N(Cc3ccccc3)C2=O)c1	-68.0	-37.6	0.4	/	-224.6	-20.6
COc1ccc(S(=O)(=O)N(CC(=O)NCc2ccncc2)c2cc(C)cc(C)c2)cc1OC	-1.6	2.7	2.0	/	-0.7	4.6
Cc1cc(C(=O)N/N=C2\CC(=O)CC(C)(C)C2)c2ccccc2n1	21.8	18.1	-4.1	-5.2	0.9	63.0*
CCOC(=O)C1CCN(c2nc3cc(OC)ccc3cc2C#N)CC1	9.2	23.7	-1.2	-5.7	-6.6	12.8
CN(C)c1ccc(/C=C/c2cc[n+](C)cc2)cc1	-5.4	9.4	27.1	-90.9	-84.4	94.6*
CCOc1ccc(-c2csc(NC(=O)CSC3=NC(=O)CN3C(C)=O)n2)c2ccccc12	0.0	1.1	0.1	130.3*	-8.9	-6.8
Cc1cccc2cc3c(N)c(C#N)sc3nc12	30.3	34.8*	-3.6	7.3	2.0	1.3
Cc1ncc(CO)c(/C=N/NC(=O)c2ccc(Br)cc2)c1O	12.0	10.7	-0.4	-3.1	/	15.1
CC(C)NC(=O)N1Cc2cc(C(=O)NC3CCCCC3)nc(-c3cccc(-c4cccnc4)c3)c2[C@@H]1CCO	/	/	/	/	-3.3	/
Cc1cc(N=Cc2c(O)n(-c3ccc4c(c3)OCO4)c(=O)c3ccccc23)ccn1	-17.0	-9.6	-30.7*	-76.7	-1.3	1.9
C=CCOc1ccc(C2C(C(=O)c3ccco3)=C(O)C(=O)N2c2nnc(C)s2)cc1 (configuration not stated)	26.8	33.3*	-6.8	42.9	-0.1	21.4
Cc1cc([N+](=O)[O-])ccc1-c1ccc(/C=N/NC(=O)c2ccc(Br)o2)o1	15.7	15.1	-58.2*	/	-24.9	1.1
O=C1CCCC(O)=C1N=Nc1ccc2c(c1)OCO2	-7.7	-6.3	7.3	-57.9	-22.1	-9.5
Cc1nc2ccccc2nc1N1CCCCC1	/	/	/	-2.5	8.5	/
CCOC(=O)C(C)Sc1nnc(Cc2cc(=O)[nH]c(=O)[nH]2)n1-c1ccc(OCC)cc1 (configuration not stated)	-6.5	0.0	/	-10.9	-3.2	5.0
COCCNc1c(-c2ccc(OC)cc2)nc2ccc(Cl)cn12	23.3	23.9	-13.8	5.2	-10.1	22.7
Cc1cc(/C=C(/C#N)c2nc3ccccc3[nH]2)c(C)n1-c1cc(C(=O)O)cc(C(=O)O)c1	/	/	-14.6	129.0*	-118.9	/
CCOC(=O)c1c(C)[nH]c(O)c1C=Nc1ccc(C(F)(F)F)cc1	7.2	-2.2	-2.7	-6.6	2.6	36.8*
COc1ccccc1NC(=O)CC(c1ccc(OC(C)C)cc1)c1ccccc1OC (configuration not stated)	3.8	2.3	0.3	69.5*	-17.3	-3.2
CCC(=O)c1ccc(OCC(=O)N2CCN(c3ncccn3)CC2)cc1	-5.0	3.7	-0.5	/	-23.2	1.2
COc1cc(/C=C2\C(C)=C(C#N)c3nc(N)c(C#N)c(C)c32)ccc1OCC(=O)O	33.8	34.5*	-12.8	-0.7	-11.6	6.0
Cc1nc(N2CCN(Cc3ccccc3)CC2)c(C#N)c2c1COC(C)(C)C2	23.7	26.2	-33.5*	23.9	9.8	8.2
CN(C)CCNc1oc(COc2ccc(Cl)cc2Cl)nc1C#N	42.2*	34.2*	-2.1	11.5	13.2	26.3
CSc1ccccc1NC(=O)CN(C)C(C)C(=O)NCc1ccc2c(c1)OCO2 (configuration not stated)	/	/	/	/	5.7	2.5
CCC1(C)Cc2ccccc2/C(=C/C(=O)N2CCCCC2)N1 (configuration not stated)	31.2	31.3*	-1.3	8.3	7.2	12.5
COc1ccc(OC)c(/C=C2\SC(=S)N(Cc3cccnc3)C2=O)c1	-45.8	-22.6	-7.7	142.4*	-42.3	-16.1

Compound activity from PubChem.
